# Measured values published in PubChem BioAssay.
# Active and inactive are the calls of the source.
# Experiments:
# [1] = small molecules captured by biotinylated probe aFSTL3 – biochemical, small-molecule microarray, fluorescence 635/667, stem cell growth factor project, primary screen (AID 1064); details: higher = more signal;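 note: measures binding of the biotinylated anti-FSTL3 antibody to printed compounds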
# [2] = binders from COS7 lysate, DM2A8 probe, primary screen, torsin A project, cell lysate, small-molecule microarray, fluorescence 635/667 (AID 1065); details: higher = more signal, COS7 lysate expressing mutant human TOR1A
# [3] = small molecules captured by biotinylated probe aFGF2 – biochemical, small-molecule microarray, fluorescence 635/667, stem cell growth factor project, primary screen (AID 1067); details: higher = more signal;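 note: measures binding of biotinylated aFGF2 protein to printed compounds on slides; z-score merges feature fluorescence and signal-to-noise across triplicate slides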
# [4] = small molecules captured by biotinylated probe aFGF10 – biochemical, small-molecule microarray, fluorescence 635/667, stem cell growth factor project, primary screen (AID 1071); details: higher = more signal;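 note: score merges 667 nm spot intensity and signal to noise from triplicate slides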
# [5] = biological target: Neurogenic locus notch homolog protein 2 (Homo sapiens) (UniProt Q04721); assay: small molecules binding Notch2 protein – biochemical, small-molecule microarray, 635 nm fluorescence, stem cell growth factors, primary screen (AID 1073); details: higher = more signal
# [6] = biological target: Pro-neuregulin-1, membrane-bound isoform (Homo sapiens) (UniProt Q02297); assay: small molecules binding neuregulin-1 protein – biochemical, small-molecule microarray, fluorescence 635/667, psychiatric disease protein project, primary screen (AID 1075); details: NRG1 binding, 635 nm fluorescence, higher = more signal;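 note: score combines 667 nm spot fluorescence with signal to noise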
# [7] = test system: Neuregulin-1 EGF-like domain; assay: small molecules binding NRG1 EGF domain – biochemical, small-molecule microarray, 635 nm fluorescence, primary screen (AID 1081); details: higher = more signal;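 note: binding of the protein to compounds printed on small-molecule microarray slides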
# [8] = FRG1 expression reporter modulators in myotubes – cell-based, C2C12 myotubes, firefly/Renilla luciferase, luminescence, FRG1 inhibition for FSHD, primary screen (AID 1084); details: FRG1 promoter luciferase, higher = more signal, called active from +8 up or from −8 down
# [9] = small molecules captured by biotinylated probe aFST – biochemical, small-molecule microarray, fluorescence 635/667, stem cell growth factor project, primary screen (AID 1086); details: higher = more signal;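 note: score merges 667 nm fluorescence with signal-to-noise of each printed compound spot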
# [10] = binders of probe aHhip on microarray, primary screen, stem cell growth factor project, biochemical, small-molecule microarray, fluorescence 635/667 (AID 1087); details: higher = more signal;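 note: score merges spot fluorescence at 667nm with spot signal to noise ratio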
# Sequence of Pro-neuregulin-1, membrane-bound isoform (Homo sapiens) (Q02297 whole entry, looked up, the tested form may be a part, canonical isoform): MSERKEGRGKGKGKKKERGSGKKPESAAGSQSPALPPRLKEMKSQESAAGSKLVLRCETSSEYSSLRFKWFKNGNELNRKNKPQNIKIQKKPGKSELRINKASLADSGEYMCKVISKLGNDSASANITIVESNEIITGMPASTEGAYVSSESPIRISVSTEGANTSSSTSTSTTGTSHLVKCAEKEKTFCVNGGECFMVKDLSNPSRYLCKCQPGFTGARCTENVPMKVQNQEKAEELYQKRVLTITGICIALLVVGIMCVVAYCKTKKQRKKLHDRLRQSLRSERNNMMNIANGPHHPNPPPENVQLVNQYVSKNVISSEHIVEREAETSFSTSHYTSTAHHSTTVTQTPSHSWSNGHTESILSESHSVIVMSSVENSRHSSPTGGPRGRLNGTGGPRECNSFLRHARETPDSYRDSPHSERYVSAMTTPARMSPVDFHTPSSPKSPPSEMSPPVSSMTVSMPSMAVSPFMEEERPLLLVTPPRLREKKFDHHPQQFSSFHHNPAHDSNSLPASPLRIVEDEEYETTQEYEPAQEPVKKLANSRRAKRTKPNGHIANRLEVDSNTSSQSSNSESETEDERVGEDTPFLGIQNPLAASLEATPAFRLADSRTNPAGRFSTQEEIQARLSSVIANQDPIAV
# Sequence of Neurogenic locus notch homolog protein 2 (Homo sapiens) (Q04721 whole entry, looked up, canonical isoform): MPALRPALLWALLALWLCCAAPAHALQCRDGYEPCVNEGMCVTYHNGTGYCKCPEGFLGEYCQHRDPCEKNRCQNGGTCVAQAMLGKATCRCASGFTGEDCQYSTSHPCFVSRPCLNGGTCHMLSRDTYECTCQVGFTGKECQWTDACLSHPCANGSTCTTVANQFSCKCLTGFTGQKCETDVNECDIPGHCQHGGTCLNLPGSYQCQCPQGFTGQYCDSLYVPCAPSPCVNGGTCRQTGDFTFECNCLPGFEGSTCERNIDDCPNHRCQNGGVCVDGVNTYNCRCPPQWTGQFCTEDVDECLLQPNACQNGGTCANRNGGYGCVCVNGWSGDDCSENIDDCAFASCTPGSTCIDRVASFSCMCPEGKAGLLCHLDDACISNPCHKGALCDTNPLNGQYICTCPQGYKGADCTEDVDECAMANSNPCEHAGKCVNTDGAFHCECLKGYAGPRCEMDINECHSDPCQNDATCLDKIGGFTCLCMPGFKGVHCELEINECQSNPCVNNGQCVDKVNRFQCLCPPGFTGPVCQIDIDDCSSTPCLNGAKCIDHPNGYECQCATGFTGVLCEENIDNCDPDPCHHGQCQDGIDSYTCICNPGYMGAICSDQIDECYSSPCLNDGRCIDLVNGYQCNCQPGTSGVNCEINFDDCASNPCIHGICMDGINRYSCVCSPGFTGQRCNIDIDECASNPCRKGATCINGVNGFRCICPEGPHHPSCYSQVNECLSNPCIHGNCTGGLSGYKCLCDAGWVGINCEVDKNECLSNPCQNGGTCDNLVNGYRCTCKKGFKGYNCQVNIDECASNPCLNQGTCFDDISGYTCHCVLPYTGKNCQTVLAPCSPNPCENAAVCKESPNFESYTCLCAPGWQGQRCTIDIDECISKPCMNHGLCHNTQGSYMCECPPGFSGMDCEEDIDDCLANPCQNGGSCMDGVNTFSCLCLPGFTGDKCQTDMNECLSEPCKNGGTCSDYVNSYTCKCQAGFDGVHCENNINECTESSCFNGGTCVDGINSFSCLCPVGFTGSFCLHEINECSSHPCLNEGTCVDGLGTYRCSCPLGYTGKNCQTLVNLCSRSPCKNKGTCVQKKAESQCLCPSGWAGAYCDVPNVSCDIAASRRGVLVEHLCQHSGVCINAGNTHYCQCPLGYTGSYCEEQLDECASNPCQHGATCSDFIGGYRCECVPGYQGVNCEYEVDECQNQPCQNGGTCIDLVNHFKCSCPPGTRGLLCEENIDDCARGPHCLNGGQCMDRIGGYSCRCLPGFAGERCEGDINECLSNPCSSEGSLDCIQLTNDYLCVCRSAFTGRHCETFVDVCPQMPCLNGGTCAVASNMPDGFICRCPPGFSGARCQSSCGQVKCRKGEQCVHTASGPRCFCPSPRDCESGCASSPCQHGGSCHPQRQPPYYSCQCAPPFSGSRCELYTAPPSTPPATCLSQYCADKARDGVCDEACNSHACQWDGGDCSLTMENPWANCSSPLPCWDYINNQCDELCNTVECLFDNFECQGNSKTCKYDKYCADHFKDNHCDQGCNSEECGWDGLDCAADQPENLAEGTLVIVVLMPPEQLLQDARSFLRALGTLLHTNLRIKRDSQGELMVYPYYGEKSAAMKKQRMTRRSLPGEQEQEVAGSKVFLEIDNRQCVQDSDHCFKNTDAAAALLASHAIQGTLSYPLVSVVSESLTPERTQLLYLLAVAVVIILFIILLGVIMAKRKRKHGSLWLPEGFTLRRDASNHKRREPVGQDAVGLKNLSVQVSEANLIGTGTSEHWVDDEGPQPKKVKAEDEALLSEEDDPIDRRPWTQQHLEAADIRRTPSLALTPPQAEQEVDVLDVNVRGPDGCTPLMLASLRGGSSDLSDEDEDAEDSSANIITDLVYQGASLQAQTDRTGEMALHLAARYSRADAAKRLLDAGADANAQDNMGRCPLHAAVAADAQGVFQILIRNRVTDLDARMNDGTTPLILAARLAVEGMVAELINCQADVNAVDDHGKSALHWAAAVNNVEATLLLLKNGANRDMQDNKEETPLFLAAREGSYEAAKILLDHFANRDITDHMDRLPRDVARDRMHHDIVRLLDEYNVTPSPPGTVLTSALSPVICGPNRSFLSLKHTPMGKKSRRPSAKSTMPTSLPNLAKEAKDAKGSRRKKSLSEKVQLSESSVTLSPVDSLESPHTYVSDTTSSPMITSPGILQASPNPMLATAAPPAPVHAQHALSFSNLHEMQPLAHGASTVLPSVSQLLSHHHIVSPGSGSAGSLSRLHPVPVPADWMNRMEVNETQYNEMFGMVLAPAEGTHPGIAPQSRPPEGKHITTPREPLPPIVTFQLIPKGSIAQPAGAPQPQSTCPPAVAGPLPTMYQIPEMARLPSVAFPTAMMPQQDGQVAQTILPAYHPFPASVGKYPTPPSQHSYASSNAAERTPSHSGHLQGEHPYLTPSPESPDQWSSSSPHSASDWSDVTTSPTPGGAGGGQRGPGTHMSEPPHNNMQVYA
Compound,composite z-score [1],composite z-score [2],composite z-score [3],composite z-score [4],composite z-score [5],composite z-score [6],composite z-score [7],z-score [8],composite z-score [9],composite z-score [10]
CC1(C)C(=O)C(c2ccccc2)=C2CN3C(=O)N(CCc4ccccc4)C(=O)C3(Cc3ccc(C(F)(F)F)cc3)C=C21 (stereo not given),0.138,-0.2,0.0814,0.432,1.66,0.613,0.831,-0.495 (inactive),1.67,-0.0024
CCCCC(=C=CC[C@H](O)c1ccc(OCCO)cc1)C[C@H](O)COCc1ccccc1,-0.117,-0.366,-0.0409,0.692,-0.238,1.06,0.879,-0.947 (inactive),-0.0834,0.152
O=C1OCC=C[C@H]2OC34C=CCN(c5ccc6ccccc6c5)C(=O)[C@H]3N(CCCCCO)C(=O)[C@@H]4[C@@H]12 (stereo not given in full),1.43,-0.964,-0.0407,-0.61,-0.994,2.26,1.39,-0.139 (inactive),-0.356,-0.338
C=CCNC(=O)[C@H]1[C@@H]2C(=O)O[C@@H](c3ccccc3)[C@@H](c3ccccc3)N2[C@@H](c2ccc(OCCO)cc2)[C@]12C(=O)Nc1ccc(C#CCNC(N)=O)cc12,0.264,0.311,0.0015,0.641,0.112,0.883,0.817,-0.651 (inactive),1.28,0.0623
CO[C@H]1O[C@H](CO)[C@@H](OC(=O)Nc2cccc(F)c2)[C@H](OC(=O)Nc2ccccc2-c2ccccc2)[C@H]1OC(=O)Nc1ccccc1-c1ccccc1,-0.24,0.368,0.0591,0.64,1.53,1.72,1.35,0.322 (inactive),1.36,-0.247
CCC(CC)C(O)C1C=CC2C(=O)N(c3ccccc3)C(=O)C2N1Nc1ccc([N+](=O)[O-])cc1 (stereo not given),0.453,-0.0903,0.22,0.848,1.56,1.07,1.26,-1.91 (inactive),0.944,0.327
CN1C=C(C(=O)OCCS(C)(=O)=O)C(C(=O)OCCS(C)(=O)=O)=CC(c2ccc(CO)cc2)=CC1c1cccs1 (stereo not given),-0.0269,-0.0376,-0.0448,0.236,-0.0588,1.47,1.03,2.55 (inactive),0.0216,0.0024
[N-]=[N+]=Nc1ccccc1[C@@H]1OC(c2ccc(OCCCO)cc2)=N[C@]1(Cc1ccccc1)C(=O)NCc1ccccc1,0.97,1.72,0.0653,0.371,1.59,1.6,1.2,-1.2 (inactive),1.21,0.0614
CC(C)CNC(=O)[C@@H]1c2ccccc2C(=O)N(C2CCCCC2)[C@H]1c1ccc(CO)cc1,0.386,-0.754,-0.0962,-0.305,-0.354,1.69,1.28,-1.8 (inactive),0.0088,0.0497
C=CCOC(=O)[C@H]1[C@@H]2C(=O)O[C@@H](c3ccccc3)[C@@H](c3ccccc3)N2[C@@H](c2ccc(OCCOC(=O)[C@H]3C[C@H]4C(=O)N[C@@H](CCCCNC(C)=O)C(=O)N4[C@H]3c3cccc(OCCO)c3)cc2)[C@]12C(=O)Nc1ccc(I)cc12,0.276,1.01,-0.144,0.818,0.656,1.29,1.26,0.29 (inactive),2.65,0.215
NCCCCCNC(=O)[C@@H]1C[C@@H]2C(=O)N3CCC[C@H]3C(=O)N2[C@@H]1c1ccc(O)cc1,1.19,0.0642,0.0232,0.42,0.714,0.976,1.1,0.0207 (inactive),1,0.0053
C=C(/C(=C/C[C@@H](OC(C)=O)c1ccc(CO)o1)c1cc(C(=O)OC)ccc1OC)C(C)C,-0.245,-0.02,-0.076,0.938,1.18,1.18,1.21,-0.0698 (inactive),-0.0417,-0.0618
COCCOC(=O)N1C(=O)[C@@]2(c3cc(C#CCCO)ccc31)[C@H](c1ccccc1OCCO)N1[C@H](c3ccccc3)[C@H](c3ccccc3)OC(=O)[C@H]1[C@@H]2C(=O)N1CCCCCCC1,2.91,0.821,0.452,0.413,1.14,1.72,1.32,-3.3 (inactive),2.59,2.43
C=C[C@H](C)[C@H](OC(=O)Nc1ccc(OC)cc1)c1ccc(OCCO)cc1,0.284,-0.294,-0.181,-1.65,-1.34,-0.154,0.834,3.14 (inactive),-0.635,-0.0173
CN1C(=O)C2C=CC(C(O)c3ccc(F)cc3)N(NC(=O)OC(C)(C)C)C2C1=O (stereo not given),-0.179,-0.598,0.0505,0.257,1,1.68,1.38,0.186 (inactive),0.734,-0.0464
COc1cc(NN2C(C(O)c3ccccc3)C=CC3C(=O)N(C)C(=O)C32)cc(OC)c1OC (stereo not given),0.0217,0.48,0.0074,0.371,1.34,1.88,1.36,0.359 (inactive),0.4,-0.0672
CCCNC(=O)[C@@]1(Sc2ccc(C)cc2)CC(=O)N(C(C)C)[C@@H]1c1ccc(CO)cc1I,1.2,0.0023,-0.104,-0.77,-1.06,1.98,-0.0039,-0.733 (inactive),-0.433,-0.0994
COCCOC(=O)N1C(=O)[C@@]2(c3cc(C#CCNC(N)=O)ccc31)[C@H](c1ccc(O)cc1)N1[C@H](c3ccccc3)[C@H](c3ccccc3)OC(=O)[C@H]1[C@@H]2C(=O)N1CCN(c2ncccn2)CC1,-0.487,0.594,0.0762,0.661,0.629,1.19,1.1,-0.523 (inactive),0.34,-0.218
Nc1cc(Br)ccc1C(=O)O,-0.0861,0.0499,-0.17,0.307,0.314,0.505,0.742,0.0039 (inactive),0.195,-0.229
Cc1ccccc1C(O)C1C=CC2C(=O)N(c3ccccc3)C(=O)C2N1Nc1ccc([N+](=O)[O-])cc1 (stereo not given),-0.0848,0.804,-0.0271,0.681,1.07,1.87,1.27,-1.24 (inactive),0.886,-0.189
COCCCNC(=O)[C@@]1(Sc2ccc(C)cc2)CC(=O)N(Cc2ccccc2Cl)[C@@H]1c1ccc(CO)cc1I,0.386,-0.983,-0.191,-0.304,-0.911,1.08,0.449,-2.5 (inactive),-0.431,-0.0994
